# According to PubChem BioAssay AID1159580 (chemical genetic matrix, 2015):
# Where “and” joins values, the source holds several entries; their conditions need not be identical. Identical values can stand only once. The campaign covered roughly 5,500 compounds. About 2,000 (36%) were called active. Roughly 18% stayed inconclusive and do not appear here. Cut-off read from the data, not from the text of the source: active = normalized growth mostly below about 0.91 (no sharp cut-off); inconclusive = no clear call, values can overlap the other calls; inactive = mostly above about 0.92. The list shows a part of the results.
# Experiment: chemical genetic growth profiling, strain panel (AID 1159580);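 note: tested at 20 µM; growth read once vehicle control cultures reached saturation at 30 °C; 1 = growth at the plate median or of vehicle wells; lower values mean less growth of the strain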
# Conditions: S. cerevisiae deletion strains, growth OD
compound,measurement,setting,value
CC(CCC(=O)O)[C@H]1CCC2C3CC[C@@H]4C[C@H](O)CC[C@]4(C)C3CC[C@@]21C (some centres not stated),normalized growth,"locus YAL013W, strain DEP1, stronger effect = lower value",0.831 (active)
same,normalized growth,"locus YAL021C, strain ccr4, stronger effect = lower value",0.982 (inactive)
same,normalized growth,"locus YAL026C, strain drs2, stronger effect = lower value",0.946 (inactive)
same,normalized growth,"locus YAL030W, strain snc1, stronger effect = lower value",0.989 (inactive)
same,normalized growth,"locus YBL061C, strain skt5, stronger effect = lower value",1.03 (inactive)
same,normalized growth,"locus YBR009C, strain hhf1, stronger effect = lower value",0.888 (active)
same,normalized growth,"locus YBR021W, strain FUR4, stronger effect = lower value",0.932 (inactive)
same,normalized growth,"locus YBR023C, strain chs3, stronger effect = lower value",0.924 (inactive)
same,normalized growth,"locus YBR171W, strain sec66, stronger effect = lower value",1.01 (inactive)
same,normalized growth,"locus YBR229C, strain ROT2, stronger effect = lower value",1.04 (inactive)
same,normalized growth,"locus YBR231C, strain swc5, stronger effect = lower value",0.939 (inactive)
same,normalized growth,"locus YBR279W, strain paf1, stronger effect = lower value",1.01 (inactive)
same,normalized growth,"locus YCL011C, strain gbp2, stronger effect = lower value",0.974 (inactive)
same,normalized growth,"locus YCL016C, strain dcc1, stronger effect = lower value",0.909 (active)
same,normalized growth,"locus YCL029C, strain bik1, stronger effect = lower value",0.993 (inactive)
same,normalized growth,"locus YCL061C, strain MRC1, stronger effect = lower value",0.931 (inactive)
same,normalized growth,"locus YCL069W, strain vba3, stronger effect = lower value",1 (inactive)
same,normalized growth,"locus YCR088W, strain abp1, stronger effect = lower value",0.993 (inactive)
same,normalized growth,"locus YDL005C, strain med2, stronger effect = lower value",1.01 (inactive)
same,normalized growth,"locus YDL035C, strain GPR1, stronger effect = lower value",0.528 (active)
same,normalized growth,"locus YDL040C, strain nat1, stronger effect = lower value",1.03 (inactive)
same,normalized growth,"locus YDL074C, strain BRE1, stronger effect = lower value",0.698 (active)
same,normalized growth,"locus YDL101C, strain DUN1, stronger effect = lower value",0.713 (active)
same,normalized growth,"locus YDL185W, strain tfp1, stronger effect = lower value",1.04 (inactive)
same,normalized growth,"locus YDL192W, strain arf1, stronger effect = lower value",0.856 (active)
same,normalized growth,"locus YDR001C, strain nth1, stronger effect = lower value",1.02 (inactive)
same,normalized growth,"locus YDR069C, strain doa4, stronger effect = lower value",0.947 (inactive)
same,normalized growth,"locus YDR101C, strain arx1, stronger effect = lower value",0.977 (inactive)
same,normalized growth,"locus YDR137W, strain rgp1, stronger effect = lower value",0.452 (active)
same,normalized growth,"locus YDR159W, strain sac3, stronger effect = lower value",0.925 (inactive)
same,normalized growth,"locus YDR162C, strain NBP2, stronger effect = lower value",0.208 (active)
same,normalized growth,"locus YDR195W, strain ref2",1.07 (inactive)
same,normalized growth,"locus YDR297W, strain sur2, stronger effect = lower value",1 (inactive)
same,normalized growth,"locus YDR318W, strain mcm21, stronger effect = lower value",0.951 (inactive)
same,normalized growth,"locus YDR334W, strain swr1, stronger effect = lower value",0.989 (inactive)
same,normalized growth,"locus YDR335W, strain msn5, stronger effect = lower value",0.926 (inactive)
same,normalized growth,"locus YDR388W, stronger effect = lower value",1.01 (inactive)
same,normalized growth,"locus YDR392W, strain spt3, stronger effect = lower value",0.735 (active)
same,normalized growth,"locus YDR502C, strain sam2, stronger effect = lower value",0.878 (active)
same,normalized growth,"locus YEL003W, strain gim4, stronger effect = lower value",0.94 (inactive)
same,normalized growth,"locus YEL037C, strain rad23, stronger effect = lower value",0.994 (inactive)
same,normalized growth,"locus YEL061C, strain CIN8 (second series), stronger effect = lower value",1.01 (inactive)
same,normalized growth,"locus YEL061C, strain CIN8, stronger effect = lower value",0.912 (active)
same,normalized growth,"locus YER015W, strain faa2, stronger effect = lower value",0.907 (active)
same,normalized growth,"locus YER016W, strain bim1, stronger effect = lower value",1 (inactive)
same,normalized growth,"locus YER110C, stronger effect = lower value",1.07 (inactive)
same,normalized growth,"locus YER111C, strain swi4, stronger effect = lower value",1.01 (inactive)
same,normalized growth,"locus YER155C, strain BEM2 (second series), stronger effect = lower value",1.04 (inactive)
same,normalized growth,"locus YER155C, strain BEM2, stronger effect = lower value",0.852 (active)
same,normalized growth,"locus YER167W, strain BCK2, stronger effect = lower value",0.906 (inactive)
same,normalized growth,"locus YFR010W, strain ubp6, stronger effect = lower value",0.982 (inactive)
same,normalized growth,"locus YGL078C, strain dbp3, stronger effect = lower value",0.926 (inactive)
same,normalized growth,"locus YGL086W, strain mad1, stronger effect = lower value",0.923 (active)
same,normalized growth,"locus YGL167C, strain pmr1, stronger effect = lower value",0.988 (inactive)
same,normalized growth,"locus YGL173C, strain kem1, stronger effect = lower value",0.701 (active)
same,normalized growth,"locus YGL227W, strain vid30, stronger effect = lower value",1 (inactive)
same,normalized growth,"locus YGL240W, strain doc1, stronger effect = lower value",0.89 (inactive)
same,normalized growth,"locus YGL248W, strain PDE1, stronger effect = lower value",0.827 (active)
same,normalized growth,"locus YGL253W, strain hxk2, stronger effect = lower value",0.989 (inactive)
same,normalized growth,"locus YGR078C, strain PAC10, stronger effect = lower value",0.757 (active)
same,normalized growth,"locus YGR135W, strain pre9, stronger effect = lower value",0.84 (active)
same,normalized growth,"locus YGR229C, strain SMI1, stronger effect = lower value",0.356 (active)
same,normalized growth,"locus YGR252W, strain gcn5, stronger effect = lower value",0.792 (inactive)
same,normalized growth,"locus YHR013C, strain ard1, stronger effect = lower value",1.01 (inactive)
same,normalized growth,"locus YHR027C, strain rpn1, stronger effect = lower value",0.94 (inactive)
same,normalized growth,"locus YHR030C, strain SLT2, stronger effect = lower value",0.762 (active) and 0.955 (inactive)
same,normalized growth,"locus YHR079C, strain IRE1 (second series), stronger effect = lower value",1.06 (inactive)
same,normalized growth,"locus YHR079C, strain IRE1, stronger effect = lower value",0.955 (inactive)
same,normalized growth,"locus YHR094C, strain hxt1, stronger effect = lower value",1.08 [resistant] (active)
same,normalized growth,"locus YHR129C, strain ARP1, stronger effect = lower value",0.791 (active)
same,normalized growth,"locus YHR142W, strain chs7, stronger effect = lower value",0.873 (active)
same,normalized growth,"locus YHR200W, strain rpn10, stronger effect = lower value",1.02 (inactive)
same,normalized growth,"locus YIL066C, strain RNR3, stronger effect = lower value",0.79 (active)
same,normalized growth,"locus YIL073C, strain SPO22, stronger effect = lower value",0.937 (inactive)
same,normalized growth,"locus YIL125W, strain kgd1, stronger effect = lower value",1.04 (inactive)
same,normalized growth,"locus YIR030C, strain dcg1, stronger effect = lower value",1.04 (inactive)
same,normalized growth,"locus YJL092W, strain hpr5, stronger effect = lower value",0.966 (inactive)
same,normalized growth,"locus YJL095W, strain BCK1 (second series), stronger effect = lower value",0.893 (active)
same,normalized growth,"locus YJL095W, strain BCK1, stronger effect = lower value",0.522 (active) and 0.953 (inactive)
same,normalized growth,"locus YJL115W, strain asf1, stronger effect = lower value",1.01 (inactive)
same,normalized growth,"locus YJL129C, strain trk1, stronger effect = lower value",0.914 (inactive)
same,normalized growth,"locus YJL134W, strain LCB3, stronger effect = lower value",1.04 (inactive)
same,normalized growth,"locus YJL154C, strain vps35, stronger effect = lower value",0.997 (inactive)
same,normalized growth,"locus YJL164C, strain tpk1, stronger effect = lower value",0.92 (inactive)
same,normalized growth,"locus YJL166W, strain qcr8, stronger effect = lower value",0.83 (active)
same,normalized growth,"locus YJL168C, strain set2, stronger effect = lower value",1.14 [resistant] (active)
same,normalized growth,"locus YJL187C, strain SWE1 (second series), stronger effect = lower value",0.791 (active)
